In PubChem BioAssay (NCATS):
Inconclusive results are not listed. Activity calls are given as the source filed them. Unless noted, calls come from the whole dose curve; as a rule, active = well fitted curve in the direction sought with a large enough effect; inconclusive = small, poorly fitted or top-dose-only effect, or another doubt; inactive = no such curve, though single readings can be large; an effect the other way counts as inactive or inconclusive.

Experiments:
[1] = Cell Viability - Hek293 (AID 427;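 active = compounds whose dose-response curve shows a full or clear partial loss of cell viability, called from curve shape rather than a numeric limit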;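 note: potency is the fitted concentration of half-maximal effect; cells exposed to compound for 40 hours at 37 °C before reading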); conditions: qHTS
In short: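 HEK293 cells in complete medium were exposed to compound for 40 hr at 37 °C, then cellular ATP was read by CellTiter-Glo luminescence. Data were normalized to DMSO (basal) and 100 uM tamoxifen (100% inhibition), and AC50 came from Hill fits.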

[2] = Cell Viability - MRC5 (AID 434; calls by dose curve;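 note: potency is the fitted concentration of half-maximal effect; potency reflects cytotoxicity seen as loss of intracellular ATP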); conditions: MRC5 lung fibroblast viability, qHTS
In short: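 ATP luminescence read-out (CellTiter-Glo, 20 min RT) after 40 hr, 37 °C compound exposure of 1500 MRC5 cells/well. Data normalized to DMSO (basal) and 100 uM tamoxifen (100% inhibition); AC50 from standard Hill equation.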

[3] = molecular target: Mitogen-activated protein kinase 10 (Mus musculus) (UniProt Q61831); assay: JNK3 AlphaScreen Assay (AID 530; active = well fitted curve in either direction with a large enough effect, not every such curve was filed as active;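 note: kinase came from lysate of stimulated human HepG2 cells; signal reports phosphorylation of biotinylated GST-cJun 1-79 at Ser73 with 10 µM ATP; % is set by controls: 0 for no effect and ±100 for the full control effect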); conditions: JNK3 lysate, c-Jun phosphorylation; series mostly up to 57.1 µM
In short: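 HepG2 lysate (IL-1b/TNFa pre-activated) + biotin-GST-cJun 1-79 + anti-pSer73 cJun; cpd titration, 15 min RT; ATP 10 uM start; Tris pH 7.6, MgCl2, DTT, vanadate; beads in EDTA buffer; AlphaScreen.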

[4] = Cell Viability - HUV-EC-C (AID 542); conditions: HUV-EC-C endothelial cell viability, qHTS; series mostly up to 92.2 µM; note: % is set by controls: 0 for no effect and ±100 for the full control effect; nearly all actives have a fitted effect of over 35% in size
In short: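 Concentration-dependent ATP loss in HUV-EC-C cells is the measure. Exposure lasts 40 hr at 37 °C; luminescence follows CellTiter-Glo addition, and Hill fits give AC50.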

[5] = Cell Viability - SH-SY5Y (AID 544); conditions: SH-SY5Y neuroblastoma cell viability; viability change, negative = cytotoxic: at 92.2 µM (top of the series); note: nearly all actives have a fitted effect of over 55% in size
In short: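 Quantitative HTS in SH-SY5Y neuroblastoma cells, 40 hr treatment at 37 °C, ATP content by luciferase luminescence; AC50 from Hill fits.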

[6] = Cell Viability - Renal Proximal Tubule (AID 545); conditions: renal proximal tubule cells viability; series mostly up to 91.7 µM; note: nearly all actives have a fitted effect of over 40% in size
In short: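 Cytotoxicity is scored as a concentration-dependent drop in cellular ATP in primary rat renal proximal tubule cells exposed for 40 hr. AC50 derives from Hill modelling.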

[7] = Cellular Toxicity (caspase-3) HepG2 (AID 654); conditions: HepG2 caspase-3 activation, luminescence, 0% = DMSO only, 100% = tamoxifen; series mostly up to 92.2 µM;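 note: cells exposed to compound for 16 hours before reading; 0% = DMSO alone and 100% = caspase signal from 100 µM tamoxifen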
In short: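 Concentration-response AC50 values reflect caspase-3/7 induction in HepG2 cells after 16 hours of compound exposure, quantified by luminescence from liberated aminoluciferin and referenced to 100 uM tamoxifen as full stimulation.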

[8] = Cellular Toxicity (caspase-3) Jurkat (AID 655); conditions: Jurkat caspase-3 activation, luminescence; caspase-3 activation: at 92.2 µM (top of the series), DMSO = 0%, tamoxifen = 100%;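 note: cells exposed to compound for 16 h at 37 °C before reading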
In short: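 Caspase 3/7 activation is scored as increased luminescence in Jurkat cells cultured with compound for 16 hours in complete medium. AC50 values come from Hill fits of qHTS concentration-response data normalized to DMSO and 100 uM tamoxifen controls.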

[9] = Cellular Toxicity (caspase-3) HUV-EC-C (AID 656); conditions: HUV-EC-C cells, caspase-3 activation (apoptosis), vehicle = 0, 100 µM tamoxifen = 100%; series mostly up to 92.2 µM
In short: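 Read-out: luminescence proportional to caspase 3/7 activity, measured 20 min after adding Caspase-Glo 3/7 reagent. Cells (HUV-EC-C) had received compound for 16 hr at 37°C. Increases relative to DMSO and 100 uM tamoxifen gave concentration-response AC50 values.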

[10] = Cellular Toxicity (caspase-3) SHSY5Y (AID 657); conditions: SH-SY5Y caspase-3 activation, DMSO zero, 10 µM staurosporine = 100%; series mostly up to 91.7 µM
In short: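 Cells plated and incubated 5 h at 37 °C, dosed over a concentration range, incubated 16 h, then given Caspase-Glo 3/7 reagent for 1 h at room temperature before luminescence reading. Staurosporine (10 uM) defined full stimulation.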

[11] = Cellular Toxicity (caspase-3) BJ (AID 658); conditions: BJ fibroblasts, luminescence, normalized: DMSO 0%, staurosporine 100%; series mostly up to 91.7 µM
In short: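 qHTS, BJ fibroblasts, 1000 cells/well; 5 hr preincubation, 16 hr compound, 37 °C; Caspase-Glo 3/7 reagent, 1 hr RT; luminescence. DMSO = 0%, 10 uM staurosporine = 100%. Hill-equation AC50.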

[12] = Cellular Toxicity (caspase-3) MRC-5 (AID 659); conditions: MRC-5 cells, luminescence, normalized: DMSO 0%, 10 µM staurosporine 100%; series mostly up to 91.7 µM
In short: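 MRC-5 fibroblasts, 1500/well; 16 h cpd, 37 °C; Caspase-Glo 3/7, 1 h RT; lumi read. Norm: DMSO = 0%, 10 uM staurosporine = 100%. Hill-fit AC50 from qHTS conc-response.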

[13] = Cellular Toxicity (caspase-3) Mesangial (AID 660); conditions: mesangial cells, normalized: DMSO 0%, 100 µM tamoxifen 100%; series mostly up to 91.7 µM;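 note: cells exposed to compound for 16 h before the caspase read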
In short: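 AC50 values come from Hill-equation fits of caspase 3/7 activation, measured as Caspase-Glo luminescence in human glomerular mesangial cells exposed to compound for 16 h at 37 °C; 100% set by 100 uM tamoxifen.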

[14] = Cellular Toxicity (caspase-3) SK-N-SH (AID 661); conditions: SK-N-SH caspase-3 activation, qHTS; series mostly up to 91.7 µM
In short: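 Apoptosis readout in SK-N-SH neuroblastoma: Caspase-Glo 3/7 luminescence following 16 hr treatment in complete culture medium. Normalization used DMSO and 10 uM staurosporine controls.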

[15] = Cellular Toxicity (caspase-3) H-4-II-E (AID 663); conditions: H-4-II-E rat hepatoma; Potency: caspase-3 activation; series mostly up to 92.2 µM;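 note: cells exposed to compound for 16 hr before readout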
In short: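 H-4-II-E rat hepatoma, 1500 cells/well, 5 hr settle at 37 °C; compound 16 hr, 37 °C, complete medium; Caspase-Glo 3/7, 20 min RT; luminescence. DMSO = 0%, 100 uM tamoxifen = 100%; Hill-equation AC50.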

[16] = Cellular Toxicity (caspase-3) N2a (AID 665); conditions: N2a cells, luminescence, normalized: DMSO 0%, 10 µM staurosporine 100%; series mostly up to 92.2 µM;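 note: compound exposure lasted 16 h at 37 °C before readout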
In short: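 Concentration-response qHTS: compound-induced caspase-3/7 luminescence in N2a cells (16 h, 37 °C), relative to DMSO and 10 uM staurosporine controls; AC50 obtained using the standard Hill equation.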

[17] = Cellular Toxicity (caspase-3) NIH 3T3 (AID 666); conditions: NIH 3T3 caspase-3 activation, apoptosis/toxicity; series mostly up to 92.2 µM;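 note: caspase signal read after 16 h compound exposure; 0% = DMSO basal and 100% = 100 µM tamoxifen stimulation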
In short: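 Activity: caspase-3/7 induction, NIH 3T3 cells, 16 hr treatment at 37°C, luminescent Caspase-Glo detection; AC50 via Hill equation.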

[18] = molecular target: Cytochrome P450 3A4 (Homo sapiens) (UniProt P08684); assay: qHTS Assay for Inhibitors and Substrates of Cytochrome P450 3A4 (AID 884); conditions: recombinant CYP3A4, Luciferin-PPXE luminescence; series mostly up to 57.1 µM; note: % is set by controls: 0 for no effect and ±100 for the full control effect; nearly all actives have a fitted effect of over 50% in size
In short: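 Luminescent readout of luciferin produced by CYP3A4 (20 nM) dealkylation of Luciferin-PPXE, 25 uM (its KM). NADPH-driven reaction ran 60 min at RT after 10 min compound preincubation; data scaled to 57 uM ketoconazole as 100% inhibition.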

[19] = Confirmation and Secondary Assay for Modulators of Hemoglobin Beta Chain Splicing at IVS2 654 locus (AID 910); conditions: HeLa EGFP-654 splicing reporter, GFP fluorescence, 48 h; series mostly up to 38.3 µM;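 note: HeLa cells stably carrying EGFP split by mutant beta-globin IVS2-654 intron; % of control where 0% means no effect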
In short: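 HeLa cells stably expressing EGFP interrupted by β-globin IVS2-654 intron, seeded overnight in Opti-MEM/2% FCS, then treated 2 days at 37 °C. Restored splicing read as total peak GFP intensity per well by laser scanning cytometry (488 nm excitation, 500–520 nm emission); 500 nM antisense PNA as control.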

Cytochrome P450 3A4 (Homo sapiens), sequence (P08684 whole entry, looked up): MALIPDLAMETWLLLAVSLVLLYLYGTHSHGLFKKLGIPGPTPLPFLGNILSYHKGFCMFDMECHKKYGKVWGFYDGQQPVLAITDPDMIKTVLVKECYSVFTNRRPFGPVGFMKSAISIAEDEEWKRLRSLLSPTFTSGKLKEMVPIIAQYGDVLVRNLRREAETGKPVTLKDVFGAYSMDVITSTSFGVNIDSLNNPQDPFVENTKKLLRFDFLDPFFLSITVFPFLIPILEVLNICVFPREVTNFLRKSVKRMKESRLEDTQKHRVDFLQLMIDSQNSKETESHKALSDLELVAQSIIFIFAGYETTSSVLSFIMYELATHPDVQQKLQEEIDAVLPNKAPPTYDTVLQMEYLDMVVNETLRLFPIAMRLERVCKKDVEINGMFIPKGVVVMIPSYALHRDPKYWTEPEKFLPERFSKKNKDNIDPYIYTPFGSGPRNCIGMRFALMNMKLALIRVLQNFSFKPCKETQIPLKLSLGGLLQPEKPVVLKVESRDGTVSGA

O=[N+]([O-])c1ccc(O)c([N+](=O)[O-])c1
inactive: Potency [1] > 92 µM | Potency [2] > 92 µM | Potency [3] | Potency [4] | Potency [5] | outcome [6] | outcome [7] | caspase-3 activation [8] -6.84% | outcome [9] | outcome [10] | outcome [11] | outcome [12] | outcome [13] | Potency [14] | Potency [15] | outcome [16] | Potency [17] | Potency [18] | outcome [19]
